Assay outcomes: PubChem BioAssay, National Center for Advancing Translational Sciences (NCATS)
The list is not random: actives were taken first. Their share in the collection is about 12%.
HP1b binding inh – blocks HP1-beta chromodomain binding to methylated histone tails; P83916; AlphaScreen HP1-beta / biotin-H3K9me3 peptide binding; Potency, µM (doses to about 114 µM), inactives show top-dose activity change, negative = inhibition, actives largely listed as inhibitors; hit rate 0.56% among 390,000; further: nearly all actives have a fitted effect of over 70% in size
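Compound inhibition of the preformed complex between 50 nM HP1-beta and 50 nM biotinylated H3K9me3 peptide was read by AlphaScreen. Buffer was PBS pH 7.4 with 0.01% Tween-20. Incubations ran 30 min at room temperature, with 10 ug/mL donor/acceptor beads.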
G9a block – G9a (human) methyltransferase inhibition; Q96KQ7; Potency, µM (titrated, usually from 102 µM), for inactives: top-dose activity, negative = inhibition, hits mostly inhibitors; G9a H3K9 monomethylation, AlphaScreen, 2 h; hit rate 8.8% among 350,000; further: on the % scale 0 is the no-effect control and ±100 the full control effect; nearly all actives have a fitted effect of over 75% in size
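Signal arises when biotinylated H3K9 peptide, once monomethylated, bridges streptavidin donor and antibody-captured acceptor beads. Enzyme at 20 nM was preincubated 15 min with test compounds; peptide 500 nM and SAM 20 uM then reacted for 2 h.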
JMJD2A Tudor – blocks the human JMJD2A Tudor domain. O75164. AlphaScreen JMJD2A-Tudor / H3K4me3 peptide binding. Potency, µM (doses to about 114 µM), for inactives: top-dose activity change, negative = inhibition, actives largely listed as inhibitors. hit rate 4.4% among 390,000. AID 504339; further: on the % scale 0 is the no-effect control and ±100 the full control effect; nearly all actives have a fitted effect of over 50% in size
BAZ2B inh – inhibitors of human BAZ2B bromodomain; AlphaScreen BAZ2B-H3K14Ac peptide displacement; Potency, µM (doses to about 114 µM), inactives show at the highest dose activity change, negative = inhibition, hits mostly inhibitors; hit rate 4.4% among 360,000; further: on the % scale 0 is the no-effect control and ±100 the full control effect; nearly all actives have a fitted effect of over 60% in size
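Complex of BAZ2B and biotin-H3K14Ac (50 nM apiece) forms over 30 min at RT, then faces library compounds up to 110 uM for another 30 min; AlphaScreen beads added, 20 min dark incubation, luminescence read.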
L3MBTL1 inh – inhibitors of human L3MBTL1. Potency, µM (top dose mostly 57.1 µM), without a hit: at the highest dose activity, negative = inhibition, actives largely listed as inhibitors. Q9Y468. hit rate 0.66% among 230,000. AID 485360. AlphaScreen L3MBTL1–H3K9me1 peptide binding; further: on the % scale 0 is the no-effect control and ±100 the full control effect; nearly all actives have a fitted effect of over 60% in size
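AlphaScreen assay: L3MBTL1 (50 nM final) was preincubated 30 min at room temperature with biotinylated H3(1-15)K9me1 peptide (75 nM final), then 30 min with library compounds; streptavidin donor and nickel chelate acceptor beads (10 ug/mL final) added, 30 min dark.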
Sfp inh – Sfp phosphopantetheinyl transferase inhibition; Q9F4F7; Biochemical Sfp PPTase activity, qHTS; Potency, µM, without a hit: largest response in the series, negative = inhibition, actives largely listed as inhibitors; hit rate 3.5% among 310,000; AID 1490;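 further: the enzyme is Sfp with the accession as filed and its product quenches rhodamine fluorescence; 0% = enzyme reaction without inhibitor and -100% = no enzyme wells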
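Step 1, compound plus 15 nM Sfp-PPTase, 15 min, room temperature. Step 2, add rhodamine-CoA (5 uM) and BHQ-2-YbbR (12.5 uM). Step 3, read 525/598 nm fluorescence at 0 and 30 min.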
* hit, by the source's call; [ ] = dose if it differs, or a comment. The call rests on the fitted dose curve; in most records, active means well fitted curve in the direction sought with a large enough effect; inconclusive means small, poorly fitted or top-dose-only effect, or another doubt; inactive means no such curve, though single readings can be large; an effect the other way counts as inactive or inconclusive. Potency means the concentration at half of the fitted maximal effect.

What do the screens show for `CC(C)(C)SCCNS(=O)(=O)c1ccc(C#N)cc1`?
HP1b binding inh: -2%; G9a block: -2%; JMJD2A Tudor: -14%; BAZ2B inh: 0%; L3MBTL1 inh: 1%; Sfp inh: 16%

Results for CC1=NN(C(C#N)c2ccc([N+](=O)[O-])cc2)C(C)(C)C1 (stereo not given) ?
HP1b binding inh: -20%; G9a block: inconclusive; JMJD2A Tudor: 22µM*; BAZ2B inh: -36%; L3MBTL1 inh: -5%; Sfp inh: 1%

Results for CC1CCCN(c2ccc3nc4ccccc4c(=O)n3n2)C1 (stereo not given) ?
HP1b binding inh: 33%; G9a block: 50µM*; JMJD2A Tudor: 79µM*; BAZ2B inh: 6%; Sfp inh: 11%

What do the screens show for `COc1cc(C(=O)C(=O)c2ccc(O)c(OC)c2)ccc1O`?
HP1b binding inh: 42%; G9a block: 8%[12.7 µM]; JMJD2A Tudor: -1%; BAZ2B inh: -7%; L3MBTL1 inh: -3%; Sfp inh: 5%

How did COc1ccc(NC(=S)Nc2ncccc2C)c(OC)c1 do in these assays?
HP1b binding inh: inconclusive; G9a block: inconclusive; JMJD2A Tudor: 50µM*; BAZ2B inh: 40µM*; L3MBTL1 inh: inconclusive; Sfp inh: -26%

How did Cc1ccc(S(=O)(=O)NC(C(=O)N2CCOCCOCCOCC2)C(C)C)cc1 (stereo not given) do in these assays?
HP1b binding inh: 10%; G9a block: 28%; JMJD2A Tudor: -2%; BAZ2B inh: 3%; Sfp inh: 11%

Results for Cn1c2c(c(=O)n(C)c1=O)C(c1ccccc1F)C(C#N)=C(N)O2 (stereo not given) ?
HP1b binding inh: 54%; G9a block: 16µM*; JMJD2A Tudor: -13%; BAZ2B inh: -6%; L3MBTL1 inh: 1%; Sfp inh: -22%

What do the screens show for `COc1ccc(N=NC2C(=O)N(c3ccccc3)N=C2C)cc1` (stereo not given)?
HP1b binding inh: 7.1µM*; G9a block: inconclusive; JMJD2A Tudor: 7.9µM*; BAZ2B inh: 1.6µM*; Sfp inh: -5%

What do the screens show for `Cc1cc(/C=c2\sc3nc4ccccc4n3c2=O)c(C)n1-c1ccc(C(=O)O)cc1`?
HP1b binding inh: -17%; G9a block: 25µM*; JMJD2A Tudor: -23%; BAZ2B inh: inconclusive; L3MBTL1 inh: -9%; Sfp inh: -18%

What do the screens show for `Cc1ccc2nc(NCCN)c3ncc(C)n3c2c1`?
Sfp inh: -1%

Results for C(=NN1CCCCCC1)c1ccccc1 ?
HP1b binding inh: -33%; JMJD2A Tudor: inconclusive

What do the screens show for `Cc1cc(NCc2ccccc2)nc2ccccc12`?
HP1b binding inh: 71%; G9a block: -6%[59 µM]; JMJD2A Tudor: 18%; BAZ2B inh: 23%; L3MBTL1 inh: 5%; Sfp inh: 8%

What do the screens show for `O=C(C[n+]1ccccc1)c1ccc(-c2ccccc2)cc1`?
HP1b binding inh: 30%; G9a block: -45%; JMJD2A Tudor: -3%; BAZ2B inh: 12%; Sfp inh: 5%

How did O=C(Nc1ccccc1C(=O)Nc1ccccc1)c1ccccc1Br do in these assays?
HP1b binding inh: 20%; JMJD2A Tudor: -3%

What do the screens show for `O=C(c1ccc(Cl)cc1)c1c[nH]c(C(=O)NNc2ccccc2)c1`?
HP1b binding inh: 34%; G9a block: 20µM*; JMJD2A Tudor: -12%; BAZ2B inh: -31%; L3MBTL1 inh: 0%; Sfp inh: 25%

How did COc1ccccc1NC(=O)c1cc(C)nc2ccccc12 do in these assays?
HP1b binding inh: 15%; G9a block: 9%; JMJD2A Tudor: -16%; BAZ2B inh: -11%; L3MBTL1 inh: 4%; Sfp inh: 31%

How did COc1ccc2ccccc2c1/C=N/N1C(=O)CSC1=S do in these assays?
HP1b binding inh: -18%; G9a block: inconclusive; JMJD2A Tudor: inconclusive; L3MBTL1 inh: inconclusive; Sfp inh: inconclusive
